Reference: PubChem BioAssay AID1159580 (chemical genetic matrix, 2015)
Screen size: about 5,500 compounds; about 2,000 (36%) were called active. About 18% were inconclusive and are not listed. Cut-off read from the data, not from the text of the source: active = normalized growth mostly below about 0.91 (no sharp cut-off); inconclusive = no clear call, values can overlap the other calls; inactive = mostly above about 0.92. The list shows a part of the results.

Assay: chemical genetic growth profiling, strain panel (AID 1159580);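 note: tested at 20 µM; growth read once vehicle control cultures reached saturation at 30 °C; 1 = growth at the plate median or of vehicle wells; lower values mean less growth of the strain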
Conditions: growth OD

Measured: normalized growth

COc1ccc2c(c1OC)C(=O)OC2[C@H]1c2c(cc3c(c2OC)OCO3)CCN1C (stereo partly drawn)
inactive: S. cerevisiae deletion strains, locus YJR043C, strain POL32, active compounds read low 0.986 | S. cerevisiae deletion strains, locus YJR066W, strain TOR1, active compounds read low 0.973 | S. cerevisiae deletion strains, locus YKL009W, strain mrt4, active compounds read low 0.972 | S. cerevisiae deletion strains, locus YKL068W, active compounds read low 0.99 | S. cerevisiae deletion strains, locus YKL085W, strain MDH1 (second series), active compounds read low 0.991 | S. cerevisiae deletion strains, locus YKL085W, strain MDH1, active compounds read low 0.991 | S. cerevisiae deletion strains, locus YKL160W, strain elf1, active compounds read low 1.01 | S. cerevisiae deletion strains, locus YKL190W, strain CNB1, active compounds read low 0.995 | S. cerevisiae deletion strains, locus YKR001C, strain vps1, active compounds read low 0.985 | S. cerevisiae deletion strains, locus YKR026C, strain gcn3, active compounds read low 1 | S. cerevisiae deletion strains, locus YKR091W, strain srl3, active compounds read low 1.01 | S. cerevisiae deletion strains, locus YLL001W, strain dnm1, active compounds read low 0.973 | S. cerevisiae deletion strains, locus YLL026W, active compounds read low 1.01 | S. cerevisiae deletion strains, locus YLL041C, strain sdh2, active compounds read low 0.995 | S. cerevisiae deletion strains, locus YLR027C, strain aat2, active compounds read low 1.02 | S. cerevisiae deletion strains, locus YLR039C, strain RIC1, active compounds read low 0.997 | S. cerevisiae deletion strains, locus YLR058C, strain SHM2, active compounds read low 1.01 | S. cerevisiae deletion strains, locus YLR102C, strain apc9, active compounds read low 0.994 | S. cerevisiae deletion strains, locus YLR113W, strain HOG1, active compounds read low 0.966 | S. cerevisiae deletion strains, locus YLR221C, strain rsa3, active compounds read low 1 | S. cerevisiae deletion strains, locus YLR258W, strain gsy2, active compounds read low 1.02 | S. cerevisiae deletion strains, locus YLR262C, strain YPT6 (second series), active compounds read low 1.03 | S. cerevisiae deletion strains, locus YLR262C, strain YPT6, active compounds read low 1 | S. cerevisiae deletion strains, locus YLR268W, strain sec22, active compounds read low 0.948 | S. cerevisiae deletion strains, locus YLR320W, strain mms22, active compounds read low 0.975 | S. cerevisiae deletion strains, locus YLR330W, strain CHS5, active compounds read low 0.991 | S. cerevisiae deletion strains, locus YLR342W, strain FKS1 (second series), active compounds read low 1.01 | S. cerevisiae deletion strains, locus YLR342W, strain FKS1, active compounds read low 1.01 | S. cerevisiae deletion strains, locus YLR357W, strain rsc2, active compounds read low 0.997 | S. cerevisiae deletion strains, locus YLR370C, strain arc18, active compounds read low 1.02 | S. cerevisiae deletion strains, locus YLR371W, strain rom2, active compounds read low 0.98 | S. cerevisiae deletion strains, locus YLR384C, strain iki3, active compounds read low 1 | S. cerevisiae deletion strains, locus YLR418C, strain cdc73, active compounds read low 0.984 | S. cerevisiae deletion strains, locus YML016C, strain PPZ1, active compounds read low 1 | S. cerevisiae deletion strains, locus YML032C, strain rad52, active compounds read low 0.99 | S. cerevisiae deletion strains, locus YML120C, strain ndi1, active compounds read low 1.02 | S. cerevisiae deletion strains, locus YML124C, strain tub3, active compounds read low 0.989 | S. cerevisiae deletion strains, locus YMR058W, strain fet3, active compounds read low 1.01 | S. cerevisiae deletion strains, locus YMR078C, strain ctf18, active compounds read low 0.993 | S. cerevisiae deletion strains, locus YMR125W, strain sto1, active compounds read low 1.01 | S. cerevisiae deletion strains, locus YMR129W, active compounds read low 1.01 | S. cerevisiae deletion strains, locus YMR205C, strain PFK2, active compounds read low 0.981 | S. cerevisiae deletion strains, locus YMR223W, strain ubp8, active compounds read low 1.01 | S. cerevisiae deletion strains, locus YMR231W, strain pep5, active compounds read low 1.01 | S. cerevisiae deletion strains, locus YMR307W, strain GAS1, active compounds read low 1 | S. cerevisiae deletion strains, locus YNL067W, strain RPL9B, active compounds read low 0.993 | S. cerevisiae deletion strains, locus YNL071W, strain lat1, active compounds read low 1.02 | S. cerevisiae deletion strains, locus YNL153C, strain GIM3, active compounds read low 1.01 | S. cerevisiae deletion strains, locus YNL183C, strain NPR1, active compounds read low 0.951 | S. cerevisiae deletion strains, locus YNL209W, strain ssb2, active compounds read low 1 | S. cerevisiae deletion strains, locus YNL233W, strain BNI4, active compounds read low 0.999 | S. cerevisiae deletion strains, locus YNL248C, strain rpa49, active compounds read low 0.984 | S. cerevisiae deletion strains, locus YNL250W, strain rad50, active compounds read low 0.985 | S. cerevisiae deletion strains, locus YNL271C, strain bni1, active compounds read low 0.984 | S. cerevisiae deletion strains, locus YNL298W, strain CLA4, active compounds read low 0.992 | S. cerevisiae deletion strains, locus YNL307C, strain MCK1, active compounds read low 0.987 | S. cerevisiae deletion strains, locus YNL322C, strain KRE1 (second series), active compounds read low 1.02 | S. cerevisiae deletion strains, locus YNR049C, strain mso1, active compounds read low 1.01 | S. cerevisiae deletion strains, locus YNR052C, strain pop2, active compounds read low 0.978 | S. cerevisiae deletion strains, locus YOL006C, strain TOP1, active compounds read low 1.07 | S. cerevisiae deletion strains, locus YOL012C, strain htz1 0.809 | S. cerevisiae deletion strains, locus YOL147C, strain pex11, active compounds read low 0.987 | S. cerevisiae deletion strains, locus YOR001W, strain rrp6, active compounds read low 1.02 | S. cerevisiae deletion strains, locus YOR061W, strain CKA2, active compounds read low 1.01 | S. cerevisiae deletion strains, locus YOR069W, strain VPS5, active compounds read low 1 | S. cerevisiae deletion strains, locus YOR070C, strain gyp1, active compounds read low 0.996 | S. cerevisiae deletion strains, locus YOR080W, strain dia2, active compounds read low 1.04 | S. cerevisiae deletion strains, locus YOR083W, strain WHI5, active compounds read low 0.953 | S. cerevisiae deletion strains, locus YOR106W, strain vam3, active compounds read low 1.02 | S. cerevisiae deletion strains, locus YOR136W, strain idh2, active compounds read low 0.995 | S. cerevisiae deletion strains, locus YOR144C, strain elg1, active compounds read low 1 | S. cerevisiae deletion strains, locus YOR184W, strain ser1, active compounds read low 0.976 | S. cerevisiae deletion strains, locus YOR231W, strain MKK1, active compounds read low 0.985 | S. cerevisiae deletion strains, locus YOR265W, strain rbl2, active compounds read low 1.02 | S. cerevisiae deletion strains, locus YOR270C, strain vph1, active compounds read low 1.04 | S. cerevisiae deletion strains, locus YOR290C, strain snf2, active compounds read low 1.02 | S. cerevisiae deletion strains, locus YOR316C, strain cot1, active compounds read low 0.989 | S. cerevisiae deletion strains, locus YPL051W, strain arl3, active compounds read low 1.02 | S. cerevisiae deletion strains, locus YPL078C, strain atp4, active compounds read low 1 | S. cerevisiae deletion strains, locus YPL106C, strain sse1, active compounds read low 1.07 | S. cerevisiae deletion strains, locus YPL240C, strain hsp82, active compounds read low 1.01 | S. cerevisiae deletion strains, locus YPL256C, strain CLN2, active compounds read low 0.984 | S. cerevisiae deletion strains, locus YPR119W, strain clb2, active compounds read low 0.995 | S. cerevisiae deletion strains, locus YPR141C, strain kar3, active compounds read low 0.993 | S. cerevisiae deletion strains, locus YPR163C, strain tif3, active compounds read low 0.984 | S. cerevisiae deletion strains, locus YPR167C, strain met16, active compounds read low 0.986 | S. cerevisiae deletion strains, strain wtn01, active compounds read low 0.967 | S. cerevisiae strains, strain wild type, active compounds read low 1.01
